Laboratory results as given in PubChem BioAssay (NCATS).
Several values for one entry are separate records, joined by “and”; a condition that tells them apart may be missing. Identical values can stand only once. Records with an inconclusive call do not appear. Some structures have more than one record in an assay (separate samples or runs), and their calls can disagree. Activity calls are given as the source filed them. Calls come from the whole dose curve; as a rule, active = well fitted inhibition curve with a large enough effect; inconclusive = small, poorly fitted or top-dose-only effect; inactive = flat fitted curve, though single readings scatter.

Assays:
CRL-7250 = normal cell line; test: Cytotoxic Profiling of Annotated Libraries Using Quantitative High-Throughput Screening (AID 1296008); conditions: Five cell lines viability, CellTiter-Glo ATP luminescence, 48-72 h; max response: stronger effect = lower value; note: potency is the fitted concentration of half-maximal effect; for max response: % is set by controls: 0 for no effect and ±100 for the full control effect
In short: (§1)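 Cytotoxicity was measured as CellTiter-Glo ATP luminescence, read after 10 min at room temperature. Compound treatment of the cells lasted 48 or 72 hr at 37 degrees Celsius in a qHTS format.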

HEK293 = test: as above; conditions: Five cell lines viability, CellTiter-Glo ATP luminescence, 48-72 h; max response: stronger effect = lower value
In short: as §1

HaCat [1] = test: as above; conditions: Five cell lines viability, CellTiter-Glo ATP luminescence, 48-72 h; max response: stronger effect = lower value
In short: as §1

MCC-13 = test: qHTS assay to identify novel small-molecules to repurpose for Merkel cell carcinoma treatment (AID 1296009); conditions: MCC and control cell lines, CellTiter-Glo viability, 72 h; series mostly up to 46 µM; note: potency is the fitted concentration of half-maximal effect
In short: (§2)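 Cell viability measured by CellTiter-Glo following 72 hr compound treatment at 37 degree celsius, with NPC and MIPE libraries tested in 8- and 11-point concentration series.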

KB-3-1 = test: Cytotoxic Profiling of Annotated Libraries Using Quantitative High-Throughput Screening (AID 1296008); conditions: Five cell lines viability, CellTiter-Glo ATP luminescence, 48-72 h; max response: stronger effect = lower value; note: potency is the fitted concentration of half-maximal effect; for max response: % is set by controls: 0 for no effect and ±100 for the full control effect
In short: as §1

NIH3T3 = test: as above; conditions: Five cell lines viability, CellTiter-Glo ATP luminescence, 48-72 h; max response: stronger effect = lower value
In short: as §1

MCC-26 = test: qHTS assay to identify novel small-molecules to repurpose for Merkel cell carcinoma treatment (AID 1296009); conditions: MCC and control cell lines, CellTiter-Glo viability, 72 h; series mostly up to 46 µM; note: potency is the fitted concentration of half-maximal effect
In short: as §2

P93_24 = test: qHTS profiling for inhibitors of Plasmodium falciparum proliferation (AID 504749);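 note: 0% = DMSO vehicle and full inhibition = artemisinin control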; conditions: P. falciparum in erythrocytes, SYBR Green DNA, 72 h; series mostly up to 28.7 µM
In short: (§3)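 In a 72 h erythrocytic culture (37 C, humidified, 5% CO2) at 2.5% hematocrit and 0.3% starting parasitemia, compounds were tested; SYBR Green I in detergent lysis buffer stained parasite DNA overnight.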

P94_40 = test: as above; conditions: P. falciparum in erythrocytes, SYBR Green DNA, 72 h; series mostly up to 28.7 µM
In short: as §3

PAD = test: as above; conditions: P. falciparum in erythrocytes, SYBR Green DNA, 72 h; series mostly up to 28.7 µM
In short: as §3

PC15 = test: as above; conditions: P. falciparum in erythrocytes, SYBR Green DNA, 72 h; series mostly up to 28.7 µM
In short: as §3

PC26 = test: as above; conditions: P. falciparum in erythrocytes, SYBR Green DNA, 72 h; series mostly up to 28.7 µM
In short: as §3

PC49 = test: as above; conditions: P. falciparum in erythrocytes, SYBR Green DNA, 72 h; series mostly up to 28.7 µM
In short: as §3

SC27B = test: as above; conditions: P. falciparum in erythrocytes, SYBR Green DNA, 72 h; series mostly up to 28.7 µM
In short: as §3

TAB109 = test: as above; conditions: P. falciparum in erythrocytes, SYBR Green DNA, 72 h; series mostly up to 28.7 µM
In short: as §3

TAB113 = test: as above; conditions: P. falciparum in erythrocytes, SYBR Green DNA, 72 h; series mostly up to 28.7 µM
In short: as §3

TAB165 = test: as above; conditions: P. falciparum in erythrocytes, SYBR Green DNA, 72 h; series mostly up to 28.7 µM
In short: as §3

W2 = test: as above; conditions: P. falciparum in erythrocytes, SYBR Green DNA, 72 h; series mostly up to 28.7 µM
In short: as §3

HACAT [2] = test: qHTS assay to identify novel small-molecules to repurpose for Merkel cell carcinoma treatment (AID 1296009); conditions: MCC and control cell lines, CellTiter-Glo viability, 72 h; at 44.8 µM (top of the series) unless noted; note: potency is the fitted concentration of half-maximal effect
In short: as §2

HEK293T = test: as above; conditions: MCC and control cell lines, CellTiter-Glo viability, 72 h; at 44.8 µM (top of the series)
In short: as §2
Note: nearly all actives have a fitted effect of over 60% in size.

CCc1ccc(OCc2ccccc2C(=O)Nc2ccc3nc(C)cc(N)c3c2)cc1
active: Potency (CRL-7250) 10.5 µM | Potency (HEK293) 8.33 µM | Potency (HaCat [1]) 11.8 µM | Potency (MCC-13) 18700 nM

Cc1nc(N)sc1-c1ccnc(Nc2ccc(N3CCOCC3)cc2)n1
inactive: Potency (MCC-26)
active: Potency (CRL-7250) 9.35 µM and 5.17 µM | Potency (HEK293) 10.5 µM and 7.31 µM | Potency (HaCat [1]) 18.7 µM and 1.16 µM | Potency (KB-3-1) 1.66 µM and 1.64 µM | Potency (NIH3T3) 11.8 µM and 1.84 µM

O=C(O)c1c(Cl)c(Cl)c(Cl)c(Cl)c1-c1c2cc(I)c(=O)c(I)c-2oc2c(I)c(O)c(I)cc12
inactive: outcome (P93_24) | Potency (P94_40) | outcome (PAD) | outcome (PC15) | Potency (PC26) | outcome (PC49) | Potency (SC27B) | outcome (TAB109) | Potency (TAB113) | Potency (TAB165) | Potency (W2) | max response (CRL-7250) -20.2% | max response (HEK293) -16.1% | outcome (HaCat [1]) | max response (NIH3T3) -19.3% | outcome (HACAT [2])

Nc1ncnc2c1ncn2[C@@H]1O[C@@H](CO)[C@H](O)[C@H]1O
inactive: outcome (CRL-7250) | outcome (HEK293) | outcome (HaCat [1]) | outcome (KB-3-1) | outcome (HACAT [2]) | outcome (HEK293T) | Potency (MCC-13) | Potency (MCC-26)

CCOC1OC(=O)C[C@H]1NC(=O)[C@@H]1CCCN1C(=O)[C@@H](NC(=O)c1ccc(N)c(Cl)c1)C(C)(C)C (stereo partly drawn)
inactive: outcome (CRL-7250) | max response (HEK293) -6.79% | outcome (HaCat [1]) | outcome (KB-3-1) | outcome (HACAT [2]) | Potency (MCC-13) | Potency (MCC-26)

COc1cc2nc(-c3ccc(N4CCN(C)CC4)cc3)nc(NCCN3CCOCC3)c2cc1OC
active: Potency (CRL-7250) 1.66 µM | Potency (HEK293) 5.8 µM | Potency (HaCat [1]) 0.935 µM | Potency (KB-3-1) 66.2 nM | Potency (MCC-13) 9350 nM | Potency (MCC-26) 9350 nM

O=C(O)CCC1CCC(c2cc(F)ccc2F)(S(=O)(=O)c2ccc(Cl)cc2)CC1 (stereo not drawn)
inactive: outcome (CRL-7250) | max response (HEK293) -15.1% | outcome (HaCat [1]) | outcome (KB-3-1) | outcome (HACAT [2]) | Potency (MCC-13) | Potency (MCC-26)

Cn1c(N2CCCCS2(=O)=O)nc(C(=O)NCc2ccc(F)cc2)c(O)c1=O
inactive: max response (CRL-7250) -1.04% and -2.16% | max response (HEK293) -2.82% and 1.1% | outcome (HaCat [1]) | max response (KB-3-1) 0.163% and -14.6% | outcome (HACAT [2]) | Potency (MCC-13) | Potency (MCC-26)

CC(=O)N(C)C1(c2ccccc2)CCN(CCC[C@]2(c3ccc(Cl)c(Cl)c3)CCCN(C(=O)c3ccccc3)C2)CC1
active: Potency (HEK293) 662 nM and 18.4 µM | Potency (HaCat [1]) 2.35 µM and 20.6 µM | Potency (KB-3-1) 372 nM
inactive: max response (CRL-7250) -7.82% | Potency (MCC-13) | Potency (MCC-26)

Cc1ccc(/C=N/NC(=O)c2ccccc2Oc2ccccc2)o1
active: Potency (HEK293) 20.9 µM
inactive: max response (CRL-7250) -0.512% | max response (HaCat [1]) -2.81% | max response (NIH3T3) -19% | Potency (MCC-13) | Potency (MCC-26)

COc1cc(N2CCC(N3CCN(C)CC3)CC2)ccc1Nc1ncc(Cl)c(Nc2ccccc2S(=O)(=O)C(C)C)n1
active: Potency (CRL-7250) 1.46 µM | Potency (HEK293) 1.16 µM | Potency (HaCat [1]) 3.66 µM | Potency (KB-3-1) 920 nM | Potency (NIH3T3) 1.64 µM | Potency (MCC-26) 5900 nM

CN(C)C1CCN(C(=O)c2ccc(NC(=O)Nc3nc(N4CCOCC4)nc(N4CCOCC4)n3)cc2)CC1
active: Potency (CRL-7250) 0.0006 µM | Potency (HEK293) 0.142 µM | Potency (HaCat [1]) 0.252 µM | Potency (KB-3-1) 50.2 nM | Potency (NIH3T3) 0.0935 µM | Potency (MCC-26) 833 nM

CC(C)(C)c1ccc(C(O)CCCN2CCC(C(O)(c3ccccc3)c3ccccc3)CC2)cc1 (stereo not drawn)
inactive: outcome (CRL-7250) | max response (HEK293) -7.01% | max response (HaCat [1]) 1.94% | max response (KB-3-1) -14.6% and -4.64% | Potency (MCC-13) | Potency (MCC-26)

CC#CCn1c(N2CCC[C@@H](N)C2)nc2c1c(=O)n(Cc1nc(C)c3ccccc3n1)c(=O)n2C
inactive: max response (CRL-7250) 0.558% | max response (HEK293) -21.1% | max response (HaCat [1]) 3.66% | max response (KB-3-1) -0.824% | Potency (MCC-13) | Potency (MCC-26)

CC(=O)O[C@]1(C(C)=O)CC[C@H]2[C@@H]3C=C(Cl)C4=CC(=O)[C@@H]5C[C@@H]5[C@]4(C)[C@H]3CC[C@@]21C
active: Potency (HEK293) 13 µM
inactive: outcome (PC15) | outcome (PC49) | Potency (SC27B) | max response (CRL-7250) -14.7% and -0.0221% | max response (HaCat [1]) 4.62% and -21.2% | max response (KB-3-1) 2.19% and -8.34% | max response (NIH3T3) -8.51% and -19.2% | Potency (MCC-13) | Potency (MCC-26)

CC(C)(C)NC(=O)Nc1cccc(Nc2ncc(F)c(NC(C)(C)CO)n2)c1
active: Potency (HEK293) 11.8 µM | Potency (HaCat [1]) 10.5 µM and 16.4 µM | Potency (KB-3-1) 18.7 µM and 20.6 µM
inactive: max response (CRL-7250) -1.2% and -11% | Potency (MCC-13) | Potency (MCC-26)
